Compound activity: PubChem, several laboratories
rRNA inh HTS: reduced GFP signal of wild-type E. coli, primary screen, bacterial rRNA inhibitor project, GFP/RFP fluorescence, OD600, single point | E. coli WT GFP vs humanized-ribosome RFP mutants, 24 h; active compounds read low; DMSO median 0, no signal -100 | GFP signal change (wild-type ribosome), % (concentration not given with the values) | 1.6% of 350,000 active | AID 720706, 2013;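 active means significant combined selectivity score with lowered wild-type GFP, culture density cut under 30%, mutant RFP and density less affected; inactive means any of these conditions unmet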
KLK7 zymogen act: proKLK7 zymogen activators, primary screen, biochemical, fluorescence intensity; 0.9% of 370,000 active; activation, % at 7 µM; purified proKLK7, EDANS-DABCYL substrate fluorescence; 100% is mature enzyme control, 0% vehicle; Kallikrein-7 (Homo sapiens), P49862;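 active means activation above the mean of all tested compounds plus 3 SD, computed per campaign excluding outliers beyond control limits, cut at about 13% in these data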
ADAM10 inh: human ADAM10 inhibitors, primary screen, biochemical, QFRET, HTS. recombinant ADAM10, EDANS/DABCYL FRET peptide cleavage, 3 h. inhibition, % at 7 µM. 0.62% of 370,000 active;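 active means inhibition above a per-campaign cutoff equal to the mean of compounds falling between control-based bounds plus 3 SD, cut at about 20% in these data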
Target sequence (O14672 214-748 limits assumed): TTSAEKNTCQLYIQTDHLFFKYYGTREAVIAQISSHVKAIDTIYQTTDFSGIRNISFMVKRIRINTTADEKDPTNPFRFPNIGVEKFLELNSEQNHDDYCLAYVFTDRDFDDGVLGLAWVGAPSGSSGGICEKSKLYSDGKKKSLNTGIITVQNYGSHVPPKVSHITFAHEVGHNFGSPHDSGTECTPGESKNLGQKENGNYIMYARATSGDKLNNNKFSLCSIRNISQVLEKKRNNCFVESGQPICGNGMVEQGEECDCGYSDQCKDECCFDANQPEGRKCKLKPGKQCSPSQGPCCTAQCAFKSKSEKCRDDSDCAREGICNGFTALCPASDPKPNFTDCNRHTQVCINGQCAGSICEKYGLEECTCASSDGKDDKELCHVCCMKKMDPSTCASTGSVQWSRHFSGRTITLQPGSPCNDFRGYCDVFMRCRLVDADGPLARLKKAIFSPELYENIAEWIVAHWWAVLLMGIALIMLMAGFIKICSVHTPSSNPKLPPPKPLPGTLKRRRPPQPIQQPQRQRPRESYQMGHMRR
FGF22 binding-1: binders of human FGF22 protein, primary screen, FGF22 synaptogenesis inhibitor project, biophysical, thermal shift, single point. Fibroblast growth factor 22 (Homo sapiens), Q9HCT0. recombinant FGF22 thermal shift, SYPRO orange fluorescence; percent of sucrose octasulfate shift, DMSO zero. activity (Tm shift, normalised), % at 9.99 µM. 1.5% of 340,000 active;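 active means mean Tm shift, scaled 0 neutral to 100 positive control, at about 1.3% or above, every replicate too, limit read from the data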
Target sequence (Q9HCT0 whole entry, looked up): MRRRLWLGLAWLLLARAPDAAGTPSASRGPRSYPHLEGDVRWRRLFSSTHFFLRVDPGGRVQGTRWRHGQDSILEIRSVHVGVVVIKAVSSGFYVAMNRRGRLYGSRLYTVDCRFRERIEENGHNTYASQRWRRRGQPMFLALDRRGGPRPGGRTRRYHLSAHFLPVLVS
ADAM17 inh: ADAM17 inhibitors, primary screen, biochemical, QFRET; 0.83% of 370,000 active; recombinant ADAM17, EDANS/DABCYL FRET peptide cleavage; inhibition, % at 6.95 µM; Disintegrin and metalloproteinase domain-containing protein 17 (Homo sapiens), P78536;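 active means inhibition above the mean of compounds lying between control limits plus 3 SD, set per campaign, cut at about 8.5% in these data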
FGF22 binding-2: binders of human FGF22 protein, dose response, FGF22 synaptogenesis inhibitor project, biophysical, thermal shift, cherry-pick retest. shares compounds with FGF22 binding-1. recombinant FGF22 thermal shift, SYPRO orange fluorescence. thermal shift activity, °C (ΔTm) at 38 µM. 2% of 1,000 active. AID 720646, 2013;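 active means fitted rise in melting shift crosses a set limit at or below the top valid dose tested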
FGF22 TSA: binders of human FGF22 protein, dose response, FGF22 synaptogenesis inhibitor project, biophysical, thermal shift, dry powder | shares compounds with FGF22 binding-1 | Thermal shift assay, SYPRO orange, melting temperature shift | Tm shift (activity), % at 38 µM | 50 tested, under 10 active | AID 743017, 2013;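 active means compounds whose fitted dose curve of melting temperature shift rises past a set threshold within the tested doses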
SYPRO no-protein: compound-only thermal shift signal without protein, dose response, artefact control for FGF22 binder project, biochemical, cherry-picked samples, RT-PCR instrument; AC50, µM (top dose mostly 38 µM); shares compounds with FGF22 binding-1; compound-only SYPRO orange thermal shift counter-screen, no protein; AID 743019, 2013; 2% of 1,000 active;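 active means rising signal whose fitted curve reaches the 0.54 level within the top valid dose, showing a melting point, actives reach about 13 µM in these data; inactive means the rest, including activity in the opposite direction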; further: value is where the raw curve crosses a fixed level and not half-maximal
Numbers stand for hits; i = inactive; nt = no result shown; ! = not confirmed by another sample. The list is not random: actives were taken first. Their share in the collection is about 3.8%.

SMILES | rRNA inh HTS | KLK7 zymogen act | ADAM10 inh | FGF22 binding-1 | ADAM17 inh | FGF22 binding-2 | SYPRO no-protein | others
COc1ccc(NC(=O)N[C@H]2CC[C@@H](CCn3cc(-c4ccc(OC)cc4)nn3)O[C@@H]2CO)cc1 | i | nt | nt | 1.3 | nt | i | i
Cc1cccc(NC(=O)c2ccccn2)c1C | nt | i | i | nt | i | nt | nt
CCCNC(=O)COC(=O)c1ccccc1C(=O)N(C)C1CCCCC1 | i | i | i | 14 | i | i | i | FGF22 TSA=i
COc1ccc(C(=O)n2cc(C(=O)c3cc(C)ccc3O)cn2)cc1 | nt | i | i | nt | i | nt | nt
COc1ccc2c3c([nH]c2c1)[C@@H](CO)N(Cc1nccs1)CC31CN(C(=O)C2CCC2)C1 | i | nt | nt | i | nt | nt | nt
CNC[C@@H]1Oc2c(NS(=O)(=O)c3ccc(OC)cc3)cccc2C(=O)N([C@@H](C)CO)C[C@@H]1C | nt | nt | nt | 3.6 | nt | i | i
COc1ccc(/C=N/Nc2ccc([N+](=O)[O-])cc2)cc1O | i | i | i | 1.8 | i | nt | i
O=C(C[C@@H]1CC[C@@H]2[C@H](COC[C@@H](O)CN2C(=O)Nc2cccc(Cl)c2)O1)NCC1CCCCC1 | i | nt | nt | 14 | nt | i | i
C[C@H](CO)N1C[C@H](C)[C@@H](CN(C)C(=O)c2ccc(F)cc2)OCc2ccccc2-c2c(n(C)c3ccccc23)C1=O | i | nt | nt | nt | nt | nt | nt
COc1ccc(NC(=O)N(C)C[C@@H]2Oc3ccc(NC(=O)NC(C)C)cc3CC(=O)N([C@H](C)CO)C[C@@H]2C)cc1 | i | i | i | 14.8! | i | i | i
CO[C@@H]1CN(C)C(=O)c2ccc(NC(=O)C3CC3)cc2OC[C@@H](C)N(C)C[C@H]1C | i | nt | nt | i | nt | nt | nt
CC(C)(CNS(=O)(=O)c1ccc2c(c1)OCCO2)N1CCOCC1 | i | i | i | 1.4 | i | i | i
COc1ccc([N+](=O)[O-])cc1/C=N/Nc1nn[nH]n1 | i | i | i | 1.5 | i | i | i
O=C(Nc1ccccc1N1CCCCC1)c1ccc(F)c(S(=O)(=O)N2CCOCC2)c1 | i | i | i | i | i | nt | nt
C[C@H](CO)N1C[C@H](C)[C@@H](CN(C)C(=O)Nc2ccc(F)cc2)OCc2ccccc2-c2c(n(C)c3ccccc23)C1=O | i | nt | nt | i | nt | nt | nt
Cc1cc(=O)[nH]c(SCC(=O)c2ccc(F)c(C)c2)n1 | i | i | i | i | i | nt | nt
CCC(C)NS(=O)(=O)c1ccc(S(=O)(=O)N2CC=C(c3ccc(F)cc3)CC2)cc1 (stereo unspecified) | i | i | i | 13.6 | i | i | i
CC1(C)CCC(=O)N2CC[C@H]3C[C@H](OC(=O)Nc4ccccc4)C[C@@H]1[C@H]32 | i | i | i | 2.1 | i | i | i
Cc1ccc(S(=O)(=O)Nc2ccc3c(c2)C(=O)N([C@@H](C)CO)C[C@@H](C)[C@@H](CN(C)C)O3)cc1 | i | nt | nt | 1.9 | nt | i | i
O=C(c1ccc(Br)o1)N1CCN(c2ccc(F)cc2)CC1 | nt | i | i | nt | i | nt | nt
NC(c1ccc(F)c(F)c1)c1nc(-c2cncnc2)cs1 (stereo unspecified) | i | i | i | 37.9 | i | i | i
Nc1nonc1N/N=C\c1ccccc1 | nt | i | i | 2.0 | i | i | i
O=C(Cn1cc(COc2ccc(Br)cc2[N+](=O)[O-])nn1)c1ccc(O)cc1 | i | i | i | 1.7 | i | i | i
COc1ccc(/C(O)=C/C(=O)C(=O)NNC(=O)c2ccccc2)cc1 | i | i | i | 28.9 | i | i | i
COc1cccc(-c2nc(-c3ccccc3)[nH]c(=O)c2C#N)c1 | nt | i | i | nt | i | nt | nt
SMILES | rRNA inh HTS | KLK7 zymogen act | ADAM10 inh | FGF22 binding-1 | ADAM17 inh | FGF22 binding-2 | SYPRO no-protein | others
CN=C1NN=C(c2cc(C)n(-c3c(C)n(C)n(-c4ccccc4)c3=O)c2C)CS1 | i | i | i | 1.6 | i | i | i
O=c1oc(-c2ccc(O)c(O)c2)cc2cc(O)cc(O)c12 | nt | i | i | 1.5 | i | i | i
Cc1cc(NC(=O)Nc2ccc3c(ccn3C)c2)sn1 | nt | i | i | 2.8 | i | i | i | FGF22 TSA=i
C[C@H](CO)N1C[C@H](C)[C@H](CN(C)C(=O)c2ccccn2)Oc2cc(C3=CCCC3)ccc2S1(=O)=O | i | nt | nt | i | nt | nt | nt
O=C(NN1C(=O)CSC1=S)C(=O)NN1C(=O)CSC1=S | i | i | i | 2.4 | i | i | i
O=C(NCC[C@H]1CC[C@H](NC(=O)C2CCOCC2)[C@@H](CO)O1)Nc1ccc(Cl)cc1 | i | nt | nt | 1.5 | nt | i | i
C[C@H](CO)N1C[C@H](C)[C@@H](CN(C)C(=O)C2CC2)OCc2ccccc2-c2ccccc2C1=O | i | nt | nt | 11 | nt | i | i
COc1ccc(S(=O)(=O)N(C)C[C@@H]2Oc3c(NS(=O)(=O)c4ccc(C)cc4)cccc3C(=O)N([C@H](C)CO)C[C@@H]2C)cc1 | i | nt | nt | 1.3 | nt | i | i
CN(C)CC(=O)Nc1ccc2c(c1)[C@H]1C[C@@H](CC(=O)NCc3ccccc3)O[C@H](CO)[C@H]1O2 | i | nt | nt | i | nt | nt | nt
O=C(NCCc1c[nH]c2ccccc12)c1ccc(Cl)cc1 | i | i | i | 2.4 | i | i | i | FGF22 TSA=i
Cc1cccnc1NC(=O)CCCN1C(=O)c2ccccc2C1=O | i | i | i | 17.1 | i | i | i
COc1ccc(C(=O)CN2CCN(S(=O)(=O)c3cccc([N+](=O)[O-])c3)CC2)cc1OC | i | i | i | i | i | nt | nt
COc1ccc(S(=O)(=O)N(C)C[C@@H]2Oc3ccc(NC(=O)Nc4ccccc4)cc3CC(=O)N([C@H](C)CO)C[C@@H]2C)cc1 | i | nt | nt | 1.7 | nt | i | i
COc1ccccc1/C=C1/SC(=S)N(C(C)C(=O)NC2C=CS(=O)(=O)C2)C1=O (stereo unspecified) | i | i | i | i | i | nt | nt
